Drawing on PubChem BioAssay (Tox21), this text covers Potency and activation for 8 molecules.

Each structure is given as a SMILES string. A number with no mark means an inactive call. Inconclusive results are not listed. Active and inactive are the calls of the source. Unless noted, the call rests on the fitted dose curve; in most records, active means well fitted curve in the direction sought with a large enough effect in the repeat runs; inconclusive means weak or mixed curves; inactive means no such curve, though single readings can be large; an effect the other way counts as inactive or inconclusive.

Experiment [1] in a line: qHTS assay to identify small molecule antagonists of the glucocorticoid receptor (GR) signaling pathway - cell viability counter screen (AID 720693). Further: nearly all actives have a fitted effect of over 55% in size. Further: potency means the concentration at half of the fitted maximal effect.
Experiment [2] is described as follows: qHTS assay for identifying genotoxic compounds that show differential cytotoxicity against isogenic chicken DT40 cell lines with known DNA damage response pathways - wild type cell line (AID 743012). Further: nearly all actives have a fitted effect of over 60% in size. Further: potency means the concentration at half of the fitted maximal effect. The essentials:
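Viability by ATP luminescence (CellTiter-Glo, 30 min RT) after 40 h compound treatment at 37 C/5% CO2, using 300 parental DNA repair-proficient DT40 cells per well.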

Experiment [3] is described as follows: qHTS assay for identifying genotoxic compounds that show differential cytotoxicity against isogenic chicken DT40 cell lines with known DNA damage response pathways - Rev3 mutant cell line (AID 743014). Further: nearly all actives have a fitted effect of over 55% in size. Further: potency means the concentration at half of the fitted maximal effect.
Experiment [4] is described as follows: qHTS assay for identifying genotoxic compounds that show differential cytotoxicity against isogenic chicken DT40 cell lines with known DNA damage response pathways - Rad54/Ku70 mutant cell line (AID 743015). Further: nearly all actives have a fitted effect of over 60% in size. Further: potency means the concentration at half of the fitted maximal effect.
Experiment [5] is described as follows: qHTS assay to identify small molecule antagonists of the androgen receptor (AR) signaling pathway - cell viability counter screen (AID 743033; further: nearly all actives have a fitted effect of over 45% in size; further: potency means the concentration at half of the fitted maximal effect).
Experiment [6] is described as follows: qHTS assay to identify small molecule antagonists of the thyroid receptor (TR) signaling pathway - cell viability counter screen (AID 743064). Further: nearly all actives have a fitted effect of over 50% in size. Further: potency means the concentration at half of the fitted maximal effect. The procedure, abridged: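 GH3.TRE-Luc rat pituitary cells carrying a TRE-luciferase reporter were treated with compound plus 1 nM T3 (final) for 23.5 h at 37 °C. Viability was then read in the same wells by CellTiter-Fluor fluorescence after a further 30 min.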

Experiment [7] is described as follows: qHTS assay to identify small molecule antagonists of the thyroid receptor (TR) signaling pathway (AID 743065). Further: nearly all actives have a fitted effect of over 55% in size. Further: potency means the concentration at half of the fitted maximal effect. The essentials:
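Antagonism measured as loss of luciferase signal in GH3 cells stably carrying a TRE-luciferase reporter, co-treated with compound and T3 (1 nM final) for 23.5 h at 37 C. Viability was read in the same well by CellTiter-Fluor.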

Experiment [8] concerns thyroid hormone receptor (rat, GH3 cells). As to the kind of experiment: qHTS assay to identify small molecule agonists of the thyroid receptor (TR) signaling pathway (AID 743066; calls by dose curve).
Experiment [9] in a line: qHTS assay to identify small molecule antagonists of the estrogen receptor alpha (ER-alpha) signaling pathway - cell viability counter screen (AID 743074; calls by dose curve;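 further: HEK293 cells carrying ER-alpha-UAS-bla reporter stimulated with 17beta-estradiol; nearly all actives have a fitted effect of over 45% in size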; further: potency means the concentration at half of the fitted maximal effect).
The nature of experiment [10]: qHTS assay to identify small molecule antagonists of the estrogen receptor alpha (ER-alpha) signaling pathway using the BG1 cell line - cell viability counter screen (AID 743081).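 Further: compound given together with 17beta-estradiol as the ER stimulus; nearly all actives have a fitted effect of over 45% in size.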 Further: potency means the concentration at half of the fitted maximal effect.
Experiment [11] addresses Estrogen receptor (Homo sapiens) (UniProt P03372). Kind of experiment: qHTS assay to identify small molecule agonists of the estrogen receptor alpha (ER-alpha) signaling pathway (AID 743075; calls by dose curve). The settings on record: HEK293 ER-alpha-UAS-bla, beta-lactamase FRET ratio, 18 h; activation: at 70.1 µM (top of the series).
Another experiment has as its target Aromatase (Homo sapiens) (UniProt P11511). As to the kind of experiment: qHTS assay to identify aromatase inhibitors (AID 743083). Further: nearly all actives have a fitted effect of over 55% in size. Further: potency means the concentration at half of the fitted maximal effect.
Experiment [12] in a line: qHTS assay to identify small molecule antagonists of the androgen receptor (AR) signaling pathway using the MDA cell line - cell viability counter screen (AID 743041; further: nearly all actives have a fitted effect of over 45% in size; further: potency means the concentration at half of the fitted maximal effect). The essentials:
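Viability read by CellTiter-Fluor fluorescence in the same wells as the antagonist screen, added after 15.5 h of a 16 h, 37C exposure. Human breast carcinoma MDA-kb2 AR-luc cells, compounds co-dosed with agonist R1881.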

Experiment [13] has as its target Estrogen receptor (Homo sapiens) (UniProt P03372). Kind of experiment: qHTS assay to identify small molecule antagonists of the estrogen receptor alpha (ER-alpha) signaling pathway (AID 743069; active means well fitted curve in the direction sought with a large enough effect in the signal ratio in the repeat runs, not every such curve was filed as active; the % refers to the signal ratio). The essentials: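 Antagonist mode: compounds in DMSO were co-added with 17beta-estradiol to ER-alpha-bla HEK293 cells (2% charcoal-stripped serum) and left 18 h at 37C. Reporter inhibition was measured as FRET fluorescence after 2 h LiveBLAzer substrate at room temperature.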

Experiment [14] has the same target. Kind of experiment: qHTS assay to identify small molecule agonists of the estrogen receptor alpha (ER-alpha) signaling pathway using the BG1 cell line (AID 743079). Further: nearly all actives have a fitted effect of over 20% in size. As to conditions: BG1Luc4E2 cells, ERE-luciferase agonist, 22 h.
Experiment [15] is described as follows: qHTS assay to identify small molecule antagonists of the estrogen receptor alpha (ER-alpha) signaling pathway using the BG1 cell line (AID 743080; calls by dose curve;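 further: BG1 cells stimulated with 17beta-estradiol alongside compound; nearly all actives have a fitted effect of over 25% in size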). The essentials: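 BG1Luc4E2, endogenous ER-alpha, 4xERE-luc; 5 d charcoal-stripped FBS, phenol red free; 24 h plating; cpd + 17beta-estradiol 21.5 h, 37 C/5% CO2; CellTiter-Fluor viability 30 min, then ONE-Glo luciferase 30 min RT.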

The target of experiment [16] is Androgen receptor (Homo sapiens) (UniProt P10275). As to the kind of experiment: qHTS assay to identify small molecule agonists of the androgen receptor (AR) signaling pathway (AID 743036; active means well fitted activation curve with a large enough effect in the signal ratio in the repeat runs, with a control signal flat, not every such curve was filed as active; the % refers to the signal ratio). The procedure, abridged: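 HEK293 cells stably carrying a UAS-driven beta-lactamase reporter (GeneBLAzer AR-UAS-bla-GripTite) were plated at 2,000 cells/well, rested 4 h at 37C, then exposed to compounds in DMSO for 16 h. LiveBLAzer B/G FRET substrate was added for 2 h at room temperature; fluorescence read.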

The target is the same in experiment [17]. Kind of experiment: qHTS assay to identify small molecule agonists of the androgen receptor (AR) signaling pathway using the MDA cell line (AID 743040; further: nearly all actives have a fitted effect of over 20% in size). The procedure, abridged:
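Luciferase agonist assay: 16 h compound exposure at 37C without CO2 in MDA-kb2 AR-luc cells, whose MMTV promoter responds to both AR and GR. Luminescence measured after 30 min room-temperature incubation with ONE-Glo.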
On the % scale 0 is the no-effect control and ±100 the full control effect.

Aromatase (Homo sapiens), sequence (P11511 whole entry, looked up): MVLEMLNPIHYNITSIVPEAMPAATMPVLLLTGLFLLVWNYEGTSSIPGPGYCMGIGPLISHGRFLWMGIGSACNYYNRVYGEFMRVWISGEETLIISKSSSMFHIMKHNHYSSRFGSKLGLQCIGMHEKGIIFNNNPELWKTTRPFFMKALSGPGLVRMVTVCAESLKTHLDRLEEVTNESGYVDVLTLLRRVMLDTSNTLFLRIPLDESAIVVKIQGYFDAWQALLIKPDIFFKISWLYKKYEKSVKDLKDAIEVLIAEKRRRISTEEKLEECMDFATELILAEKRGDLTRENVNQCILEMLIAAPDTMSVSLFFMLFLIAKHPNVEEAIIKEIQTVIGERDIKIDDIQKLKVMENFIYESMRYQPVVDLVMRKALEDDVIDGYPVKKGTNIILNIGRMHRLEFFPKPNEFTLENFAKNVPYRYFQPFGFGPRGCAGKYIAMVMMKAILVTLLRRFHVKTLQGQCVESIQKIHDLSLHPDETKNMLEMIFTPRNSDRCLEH
Estrogen receptor (Homo sapiens), sequence (P03372 whole entry, looked up): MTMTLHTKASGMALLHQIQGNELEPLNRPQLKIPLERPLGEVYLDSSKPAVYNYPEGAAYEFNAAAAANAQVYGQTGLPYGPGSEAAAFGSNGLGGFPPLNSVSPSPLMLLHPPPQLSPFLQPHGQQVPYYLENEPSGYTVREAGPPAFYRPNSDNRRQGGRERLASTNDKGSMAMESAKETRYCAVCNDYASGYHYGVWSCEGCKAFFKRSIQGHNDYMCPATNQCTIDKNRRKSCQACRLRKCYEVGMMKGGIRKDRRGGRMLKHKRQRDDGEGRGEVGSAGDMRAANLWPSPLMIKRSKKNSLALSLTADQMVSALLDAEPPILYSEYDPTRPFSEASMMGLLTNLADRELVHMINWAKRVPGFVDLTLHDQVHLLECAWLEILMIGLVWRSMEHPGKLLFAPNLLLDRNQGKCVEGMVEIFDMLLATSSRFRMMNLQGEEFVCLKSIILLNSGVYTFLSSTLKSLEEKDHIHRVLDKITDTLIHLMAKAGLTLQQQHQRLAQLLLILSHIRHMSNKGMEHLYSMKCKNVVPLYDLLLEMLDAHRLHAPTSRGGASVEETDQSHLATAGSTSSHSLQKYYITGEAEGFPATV
Androgen receptor (Homo sapiens), sequence (P10275 whole entry, looked up): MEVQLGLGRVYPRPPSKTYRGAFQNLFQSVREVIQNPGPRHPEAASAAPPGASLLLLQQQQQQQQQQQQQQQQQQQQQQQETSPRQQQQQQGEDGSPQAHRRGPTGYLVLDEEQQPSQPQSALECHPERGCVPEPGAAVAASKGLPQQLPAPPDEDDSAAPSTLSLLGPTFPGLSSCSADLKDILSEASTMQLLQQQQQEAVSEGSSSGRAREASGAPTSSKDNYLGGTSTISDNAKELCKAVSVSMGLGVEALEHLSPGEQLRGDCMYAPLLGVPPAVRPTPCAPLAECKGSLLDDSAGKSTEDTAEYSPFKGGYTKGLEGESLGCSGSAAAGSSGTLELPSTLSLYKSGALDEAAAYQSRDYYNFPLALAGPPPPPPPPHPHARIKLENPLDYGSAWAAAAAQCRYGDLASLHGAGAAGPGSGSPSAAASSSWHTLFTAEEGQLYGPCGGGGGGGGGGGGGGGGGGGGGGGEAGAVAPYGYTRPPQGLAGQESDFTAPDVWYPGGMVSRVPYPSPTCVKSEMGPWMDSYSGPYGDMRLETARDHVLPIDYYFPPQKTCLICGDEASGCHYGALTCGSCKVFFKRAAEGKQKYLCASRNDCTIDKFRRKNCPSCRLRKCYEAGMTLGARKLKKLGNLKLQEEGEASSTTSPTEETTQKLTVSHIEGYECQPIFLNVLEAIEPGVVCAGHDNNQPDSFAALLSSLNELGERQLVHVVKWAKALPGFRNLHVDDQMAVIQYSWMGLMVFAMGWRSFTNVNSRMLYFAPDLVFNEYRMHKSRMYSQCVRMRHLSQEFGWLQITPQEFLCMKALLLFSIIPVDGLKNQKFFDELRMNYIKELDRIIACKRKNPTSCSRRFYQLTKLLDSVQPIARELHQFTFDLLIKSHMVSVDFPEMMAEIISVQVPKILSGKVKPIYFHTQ

As for `Cc1[nH]nc2c1N=C(c1ccccc1Cl)c1cc([N+](=O)[O-])ccc1N2`, the Potency is 19.5 µM (active) in experiment [1]; 0.386 µM (active) in experiment [2]; 0.386 µM (active) in experiment [3]; 0.486 µM (active) in experiment [4]; 43.6 µM (active) in experiment [5]; 27.3 µM (active) in experiment [6]. The Potency in experiment [7] is 19.3 µM (active); in [9] it was 6.92 µM (active); in experiment [10] it was 54.5 µM (active). Moreover, in experiment [8], the Potency entry is “inactive”.
As to `O=C(Nc1cccc(Cl)c1)OCC#CCCl`, the Potency was 54.9 µM (active) in [1]; 24.3 µM (active) in experiment [2]; 21.7 µM (active) in experiment [3]; 13.7 µM (active) in experiment [4]; 49 µM (active) in experiment [5]; 24.3 µM (active) in [6]. For the same molecule, the figures for the Potency (in experiment [7]; with Aromatase (Homo sapiens)) were 17.2 µM (active) and 21.7 µM (active), respectively. Moreover, the Potency entry in experiment [11] is “inactive”.
In the case of `Cc1onc(-c2ccccc2Cl)c1C(=O)N[C@@H]1C(=O)N2[C@@H]1SC(C)(C)[C@@H]2C(=O)O`, the Potency entry in experiment [1], in experiment [2], in experiment [3], in [4], in experiment [12] and in [13] was “inactive” in each case. The Potency result (in [9]; in experiment [11]; in experiment [15]; in [10]; with Aromatase (Homo sapiens)) was “inactive” throughout. In [14] (at 32.5 µM (top of the series)), the activation is -4.31%.
As to `O=C1c2c(O)ccc(Nc3ccc(CCO)cc3)c2C(=O)c2c([N+](=O)[O-])ccc(O)c21`, the Potency entry in experiment [1], in [16], in experiment [17], in experiment [12], in experiment [8] and in experiment [9] was “inactive” in each case. Also, the Potency result in [11] and in experiment [15] was “inactive” each time. Also, the Potency in experiment [2] was 61.1 µM (active); in experiment [3] it was 61.1 µM (active); in experiment [4], 27.3 µM (active); in experiment [6] it was 61.1 µM (active). For the same molecule, the activation in experiment [14] (at 70.3 µM (top of the series)) is -6.57%.
Consider `CSc1cnc(C)cn1`, for which the Potency result in experiment [1], in [2], in experiment [3], in experiment [4], in [5] and in [6] was “inactive” throughout. Moreover, the Potency result in experiment [7], in [8], in [13], in experiment [9], in experiment [11] and in [15] was “inactive” each time. The Potency result (in experiment [10]; with Aromatase (Homo sapiens)) was “inactive” throughout. The activation in experiment [14] (at 95 µM (top of the series)) was 0.548%.
`CNc1ccc(O)cc1`: the Potency in experiment [1] is 54.8 µM (active); in experiment [2], 7.68 µM (active); in experiment [3], 6.1 µM (active); in [4], 10.8 µM (active); in experiment [5] it was 38.8 µM (active); in experiment [12], 61 µM (active). In addition, in the experiment with Aromatase (Homo sapiens), the Potency is 15.3 µM (active). In addition, the Potency result in experiment [8] was “inactive”.
On to `Fc1ccc(C(c2ccc(F)cc2)N2CCN(C/C=C/c3ccccc3)CC2)cc1`, for which the Potency result in [1], in experiment [12], in experiment [9], in experiment [11], in [15] and in [10] was “inactive” in each case. Also, the Potency result with Aromatase (Homo sapiens) was “inactive”. Further, the Potency in experiment [2] is 10.6 µM (active); in [3], 13.3 µM (active); in experiment [4] it was 11.9 µM (active). For the same molecule, the activation in experiment [14] (at 70.3 µM (top of the series)) is -22.9%.
Regarding `CC1=C(C(=O)OC(C)C)C(c2cccc([N+](=O)[O-])c2)C(C(=O)OC2CN(C(c3ccccc3)c3ccccc3)C2)=C(N)N1` (stereo unspecified), the Potency in experiment [1] is 8.49 µM (active); in [2], 18.8 µM (active); in experiment [3], 18.8 µM (active); in experiment [4], 13.3 µM (active); in [6], 2.98 µM (active); in [9], 23.9 µM (active). In addition, the Potency with Aromatase (Homo sapiens) is 29.8 µM (active). Also, in experiment [12], the Potency result was “inactive”.
